This passage reports composite z-score and z-score results from PubChem BioAssay.

Assay [1] can be described thus: binders of probe aFSTL3 on microarray, primary screen, stem cell growth factor project, biochemical, small-molecule microarray, fluorescence 635/667 (AID 1064).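 Further: measures binding of the biotinylated anti-FSTL3 antibody to printed compounds.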 The settings on record: higher = more signal.
Assay [2] can be described thus: binders from COS7 lysate, DM2A8 probe, primary screen, torsin A project, cell lysate, small-molecule microarray, fluorescence 635/667 (AID 1065). The settings on record: higher = more signal, COS7 lysate expressing mutant human TOR1A.
Assay [3] can be described thus: binders of probe aFGF2 on microarray, primary screen, stem cell growth factor project, biochemical, small-molecule microarray, fluorescence 635/667 (AID 1067).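 Further: measures binding of biotinylated aFGF2 protein to printed compounds on slides; z-score merges feature fluorescence and signal-to-noise across triplicate slides.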 The settings on record: higher = more signal.
A short description of assay [4]: binders of probe aFGF10 on microarray, primary screen, stem cell growth factor project, biochemical, small-molecule microarray, fluorescence 635/667 (AID 1071).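 Further: score merges 667 nm spot intensity and signal to noise from triplicate slides.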 As to conditions: higher = more signal.
Assay [5] addresses Neurogenic locus notch homolog protein 2 (Homo sapiens) (UniProt Q04721). Briefly: Notch2 binders on small-molecule microarrays, primary screen, biochemical, small-molecule microarray, 635 nm fluorescence, stem cell growth factors (AID 1073). The settings on record: Notch2 binding, higher = more signal.
Assay [6] has as its target Pro-neuregulin-1, membrane-bound isoform (Homo sapiens) (UniProt Q02297). Briefly: NRG1 binders on small-molecule microarrays, primary screen, psychiatric disease protein project, biochemical, small-molecule microarray, fluorescence 635/667 (AID 1075).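 Further: score combines 667 nm spot fluorescence with signal to noise.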 As to conditions: NRG1 binding, 635 nm fluorescence, higher = more signal.
The subject of assay [7] is Neuregulin-1 EGF-like domain. Briefly: binders of neuregulin-1 EGF-like domain, primary screen, biochemical, small-molecule microarray, 635 nm fluorescence (AID 1081).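 Further: binding of the protein to compounds printed on small-molecule microarray slides.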 As to conditions: small-molecule microarray binding, higher = more signal.
Assay [8] is described as follows: FRG1 promoter luciferase signal modulators, primary screen, FRG1 inhibition for FSHD, cell-based, C2C12 myotubes, firefly/Renilla luciferase, luminescence (AID 1084). The settings on record: higher = more signal, called active from +8 up or from −8 down.
Assay [9] is described as follows: binders of probe aFST on microarray, primary screen, stem cell growth factor project, biochemical, small-molecule microarray, fluorescence 635/667 (AID 1086).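 Further: score merges 667 nm fluorescence with signal-to-noise of each printed compound spot.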 As to conditions: higher = more signal.
Assay [10] can be described thus: binders of probe aHhip on microarray, primary screen, stem cell growth factor project, biochemical, small-molecule microarray, fluorescence 635/667 (AID 1087).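 Further: score merges spot fluorescence at 667nm with spot signal to noise ratio.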 As to conditions: higher = more signal.
The subject of assay [11] is PRMT1 (protein arginine N-methyltransferase 1). As to the kind of experiment: PRMT1 binders on small-molecule microarrays, primary screen, biochemical, small-molecule microarray, 635 nm fluorescence (AID 1088).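 Further: binding of Prmt1 protein to compounds spotted on small-molecule microarray slides.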 The settings on record: small-molecule microarray binding, higher = more signal.
Assay [12] is described as follows: yeast growth modulation, basal conditions, primary screen, YJM789 clinical isolate, OD600, 24 h (AID 1089).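 Further: growth of clinical yeast isolate S. cerevisiae YJM 789 seeded 1000 cells per well; test concentration not given here.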 The settings on record: S. cerevisiae YJM789 growth, higher = more signal, called active from +8 up or from −8 down.
Assay [13] in a line: fission yeast growth modulation, primary screen, strain 972, OD600, 24 h, no modulator (AID 1090).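 Further: basal condition with compound alone and no growth modifier present; test concentration not given here.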 As to conditions: S. pombe 972 growth, higher = more signal, called active from +8 up or from −8 down.
A short description of assay [14]: S. cerevisiae growth modulation with rapamycin, primary screen, strain BY4716, OD600, 96 h (AID 1091). Further: test concentration not given here. As to conditions: higher = more signal, called active from +8 up or from −8 down.
Assay [15] deals with Torsin-1A-interacting protein 2 (Homo sapiens) (UniProt Q8NFQ8). As to the kind of experiment: LULL1 binders on small-molecule microarray, primary screen, cell lysate, human LULL1 lysate, 635/667 nm fluorescence (AID 1092).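 Further: probe is lysate of COS7 cells overexpressing human LULL1; score merges per-feature 667 nm fluorescence with signal-to-noise.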 The settings on record: hLULL1 lysate binding, 635 nm fluorescence, higher = more signal.
Assay [16] in a line: E. coli growth modulation, two-sided OD650, primary screen, E. coli filamentation project, strain DRC41, 24 h (AID 1093).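 Further: MC1000 strain lacking acrAB efflux and sulA so SOS filamentation is blocked; test concentration not given here.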 As to conditions: OD650, 24 h, higher = more signal, called active from +8 up or from −8 down.
The nature of assay [17]: small-molecule microarray binders of probe aLefty2, primary screen, biochemical, biotinylated probe, 635/667 nm fluorescence (AID 1094).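 Further: score merges spot fluorescence near 667 nm with spot signal-to-noise ratio.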 As to conditions: higher = more signal.
Assay [18] relates to Noggin (protein binding on small-molecule microarray). As to the kind of experiment: Noggin binders on small-molecule microarray, primary screen, biochemical, 635/667 nm fluorescence (AID 1095).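 Further: score merges 667 nm feature fluorescence with signal to noise over triplicate slides.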 As to conditions: 635 nm fluorescence, higher = more signal.
Assay [19] concerns the target Neurogenic locus notch homolog protein 3 (Homo sapiens) (UniProt Q9UM47). As to the kind of experiment: NOTCH3 binders on small-molecule microarray, primary screen, biochemical, 635/667 nm fluorescence (AID 1096). The settings on record: NOTCH3 binding, 635 nm fluorescence, higher = more signal.
Assay [20] in a line: small-molecule microarray binders of probe aEGFR, primary screen, biochemical, biotinylated probe, 635/667 nm fluorescence (AID 1097).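 Further: probe is a biotinylated anti-EGFR antibody binding compounds printed on slides; score combines fluorescence near 667 nm and signal to noise of each spot.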 As to conditions: higher = more signal.

“And” between values parts separate entries of the source, which are not always exact repeats. Equal values may be shown once. More than one record can exist for a structure, and the calls need not agree. The source made the active and inactive calls.

Sequence of Pro-neuregulin-1, membrane-bound isoform (Homo sapiens) (Q02297 whole entry, looked up, the tested form may be a part, canonical isoform): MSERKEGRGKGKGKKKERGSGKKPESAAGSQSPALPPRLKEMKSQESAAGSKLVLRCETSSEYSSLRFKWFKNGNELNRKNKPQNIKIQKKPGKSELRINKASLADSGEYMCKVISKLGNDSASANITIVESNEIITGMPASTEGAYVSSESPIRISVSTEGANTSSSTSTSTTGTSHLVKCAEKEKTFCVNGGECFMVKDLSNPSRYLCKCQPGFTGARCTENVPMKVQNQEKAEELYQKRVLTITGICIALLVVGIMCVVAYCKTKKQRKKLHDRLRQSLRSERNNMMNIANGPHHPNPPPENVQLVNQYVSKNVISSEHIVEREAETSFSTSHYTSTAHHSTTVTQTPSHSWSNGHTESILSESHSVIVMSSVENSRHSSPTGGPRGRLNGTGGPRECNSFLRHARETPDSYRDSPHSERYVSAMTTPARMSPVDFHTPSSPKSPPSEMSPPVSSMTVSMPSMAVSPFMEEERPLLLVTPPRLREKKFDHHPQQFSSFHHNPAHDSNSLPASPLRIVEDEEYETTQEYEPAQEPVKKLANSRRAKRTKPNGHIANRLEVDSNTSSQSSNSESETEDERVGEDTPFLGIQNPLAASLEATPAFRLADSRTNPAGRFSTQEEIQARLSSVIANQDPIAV
Sequence of Neurogenic locus notch homolog protein 3 (Homo sapiens) (Q9UM47 whole entry, looked up): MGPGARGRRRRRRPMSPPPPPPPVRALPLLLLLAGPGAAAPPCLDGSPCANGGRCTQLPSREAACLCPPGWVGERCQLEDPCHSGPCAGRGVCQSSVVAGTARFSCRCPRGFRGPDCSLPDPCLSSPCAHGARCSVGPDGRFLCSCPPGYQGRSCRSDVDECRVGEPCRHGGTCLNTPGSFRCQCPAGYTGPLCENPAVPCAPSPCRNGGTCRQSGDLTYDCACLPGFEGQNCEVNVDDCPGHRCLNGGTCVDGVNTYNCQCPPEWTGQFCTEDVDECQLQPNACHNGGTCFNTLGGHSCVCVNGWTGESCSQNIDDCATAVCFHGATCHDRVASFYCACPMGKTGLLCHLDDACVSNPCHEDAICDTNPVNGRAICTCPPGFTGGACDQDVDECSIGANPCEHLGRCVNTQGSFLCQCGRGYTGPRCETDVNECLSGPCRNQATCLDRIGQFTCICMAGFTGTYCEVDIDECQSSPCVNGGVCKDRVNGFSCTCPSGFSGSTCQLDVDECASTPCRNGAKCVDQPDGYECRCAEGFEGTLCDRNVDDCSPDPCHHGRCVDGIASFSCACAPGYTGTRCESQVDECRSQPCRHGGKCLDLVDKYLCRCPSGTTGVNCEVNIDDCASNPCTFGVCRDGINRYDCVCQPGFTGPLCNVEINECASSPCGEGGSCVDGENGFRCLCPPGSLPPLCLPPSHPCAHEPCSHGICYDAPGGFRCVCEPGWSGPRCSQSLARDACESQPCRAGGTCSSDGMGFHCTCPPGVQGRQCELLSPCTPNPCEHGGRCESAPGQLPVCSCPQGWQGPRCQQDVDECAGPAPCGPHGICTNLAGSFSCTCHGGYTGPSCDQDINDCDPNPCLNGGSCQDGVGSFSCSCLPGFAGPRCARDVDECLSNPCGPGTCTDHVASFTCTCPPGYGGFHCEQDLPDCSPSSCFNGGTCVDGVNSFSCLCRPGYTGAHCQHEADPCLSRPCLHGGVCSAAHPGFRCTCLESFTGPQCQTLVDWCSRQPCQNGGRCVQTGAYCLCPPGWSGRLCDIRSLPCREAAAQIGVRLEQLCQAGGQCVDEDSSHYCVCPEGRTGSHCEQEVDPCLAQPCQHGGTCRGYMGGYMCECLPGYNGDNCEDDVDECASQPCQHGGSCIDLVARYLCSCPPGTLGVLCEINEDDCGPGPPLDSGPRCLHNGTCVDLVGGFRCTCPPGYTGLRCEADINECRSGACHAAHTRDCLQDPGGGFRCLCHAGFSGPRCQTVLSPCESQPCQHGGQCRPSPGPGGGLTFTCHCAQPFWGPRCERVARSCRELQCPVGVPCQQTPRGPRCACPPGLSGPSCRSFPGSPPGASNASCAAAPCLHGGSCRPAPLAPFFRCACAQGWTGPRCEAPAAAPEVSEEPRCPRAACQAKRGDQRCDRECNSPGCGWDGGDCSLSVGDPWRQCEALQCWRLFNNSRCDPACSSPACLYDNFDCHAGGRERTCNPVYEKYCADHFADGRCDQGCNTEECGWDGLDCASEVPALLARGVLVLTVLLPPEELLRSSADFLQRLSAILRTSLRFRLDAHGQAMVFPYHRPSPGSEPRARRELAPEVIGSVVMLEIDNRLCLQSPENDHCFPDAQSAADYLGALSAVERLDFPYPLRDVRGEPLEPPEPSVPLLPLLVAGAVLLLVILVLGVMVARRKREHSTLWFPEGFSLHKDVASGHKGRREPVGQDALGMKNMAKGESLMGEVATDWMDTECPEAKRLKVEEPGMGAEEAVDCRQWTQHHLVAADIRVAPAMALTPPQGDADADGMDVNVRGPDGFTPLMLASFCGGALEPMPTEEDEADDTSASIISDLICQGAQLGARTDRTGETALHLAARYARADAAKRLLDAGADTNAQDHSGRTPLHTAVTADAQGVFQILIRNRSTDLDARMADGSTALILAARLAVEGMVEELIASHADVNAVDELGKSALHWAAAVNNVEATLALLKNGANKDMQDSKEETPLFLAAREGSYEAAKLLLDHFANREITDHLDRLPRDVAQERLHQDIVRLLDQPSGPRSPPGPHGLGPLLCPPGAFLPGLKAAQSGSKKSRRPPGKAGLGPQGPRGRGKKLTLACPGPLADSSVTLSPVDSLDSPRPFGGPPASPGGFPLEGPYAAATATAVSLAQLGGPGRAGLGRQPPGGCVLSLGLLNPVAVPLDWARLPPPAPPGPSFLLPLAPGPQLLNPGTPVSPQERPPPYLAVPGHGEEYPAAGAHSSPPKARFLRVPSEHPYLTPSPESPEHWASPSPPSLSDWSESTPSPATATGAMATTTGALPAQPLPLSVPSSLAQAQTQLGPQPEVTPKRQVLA
Sequence of Torsin-1A-interacting protein 2 (Homo sapiens) (Q8NFQ8 whole entry, looked up): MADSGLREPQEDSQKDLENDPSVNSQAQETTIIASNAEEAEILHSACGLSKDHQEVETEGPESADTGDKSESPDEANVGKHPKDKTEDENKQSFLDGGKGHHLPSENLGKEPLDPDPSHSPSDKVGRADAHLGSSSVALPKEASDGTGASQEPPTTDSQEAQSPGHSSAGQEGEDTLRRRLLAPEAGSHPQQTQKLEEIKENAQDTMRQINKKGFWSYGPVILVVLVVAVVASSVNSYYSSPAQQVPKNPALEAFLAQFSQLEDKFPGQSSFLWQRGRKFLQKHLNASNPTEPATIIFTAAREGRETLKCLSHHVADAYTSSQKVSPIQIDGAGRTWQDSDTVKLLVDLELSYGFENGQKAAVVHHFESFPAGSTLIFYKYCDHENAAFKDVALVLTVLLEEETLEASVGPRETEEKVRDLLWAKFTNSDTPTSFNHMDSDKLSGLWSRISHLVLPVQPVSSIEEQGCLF

On to `CCCC[C@@H]1CN2[C@@H](CC[C@@H](C)[C@@H]2c2ccc(Br)cc2)C(=O)O1`, for which the composite z-score is -0.519 and -0.353 in assay [1]; 0.191 and 0.217 in [2]; -0.111 and -0.0736 in assay [3]; 0.458 and 0.656 in [4]; 0.333 and 0.493 in [5]; 0.48 and 0.847 in assay [6]. The composite z-score is 0.602 and 0.965 in assay [7]; 0.0218 and 0.0109 in [9]; -0.142 and -0.306 in assay [10]; 1.38 and 0.811 in [11]; 1.93 and 1.44 in assay [15]; -0.0446 and -0.239 in [17]. Also, the composite z-score was 0.0666 and -0.156 in [18]; 0.287 and 0.683 in assay [19]; -0.141 and 0.0021 in [20]. The z-score in assay [8] was 0.427 (inactive) and -0.286 (inactive); in assay [12] it was 0.301 (inactive) and 0.0912 (inactive); in assay [13] it was -17.2 (active) and -6.6 (inactive); in assay [14], -0.278 (inactive) and 0.42 (inactive); in [16] it was 0.133 (inactive) and 0.153 (inactive).

In the case of `CC(CO)N1C(=O)[C@@H]2C3C(=O)OCCC=C[C@H]3OC23C=CCN(c2ccc4ccccc4c2)C(=O)[C@@H]13` (stereo not given in full), the composite z-score in assay [1] is 0.265 and -1.11; in [2] it was -1.36 and -0.483; in [3], -0.0689 and -0.36; in assay [4], -0.282 and -0.642; in assay [5], -0.704 and -1.04; in assay [6], 0.0944 and 1.21. Besides, the composite z-score in assay [7] was 0.713 and 1.19; in [9], -0.0414 and 0.226; in assay [10], -0.388 and -0.937; in [11], 0.6 and -0.266; in assay [15], 3.39 and 0.763; in assay [17], -0.116 and -0.192. For the same compound, the composite z-score in [18] was -0.571 and -0.51; in [19], 0.259 and 0.0899; in [20], -0.324 and -0.343. The z-score is 0.544 (inactive) and 1.81 (inactive) in assay [8]; 1.09 (inactive) and -1.28 (inactive) in [12]; -0.169 (inactive) and -1.95 (inactive) in assay [13]; 0.127 (inactive) and -0.589 (inactive) in assay [14]; -0.138 (inactive) and -0.757 (inactive) in assay [16].

In the case of `C=CCN(CCCC)C(=O)C1N(c2c(Cl)cccc2CO)C(=O)C2C(C(=O)O)C3C=CC21O3` (stereo not given), the composite z-score was 1.38 and 0.489 in assay [1]; -0.331 and -0.392 in [2]; -0.247 and -0.307 in [3]; -0.842 and -1.3 in assay [4]; -1.17 and -1.13 in assay [5]; -0.909 and 0.0849 in [6]. Also, the composite z-score in assay [7] was -0.981 and 0.374; in assay [9], -0.931 and -0.719; in assay [10] it was -0.412 and -0.323; in [11], -0.502 and 0.174; in assay [15], -1.27 and 3.03; in [17], -0.0948 and -0.113. Further, the composite z-score in assay [18] is -2.38 and -0.509; in assay [19], -1.73 and -0.0461; in [20] it was -0.308 and -0.0286. For the same compound, the z-score in assay [8] was 0.183 (inactive) and -0.987 (inactive); in assay [12] it was 0.381 (inactive) and 0.588 (inactive); in assay [13] it was -0.162 (inactive) and -0.186 (inactive); in [14], 0.258 (inactive) and -0.535 (inactive); in assay [16], 0.455 (inactive) and 3.02 (inactive).

In the case of `CC(C)=NOC[C@@H](O)COCc1ccco1`, the composite z-score in assay [1] was -0.0008; in [2], 2.26; in assay [3] it was -0.0924; in assay [4], 0.0026; in assay [5], -1.37; in assay [6] it was 0.126. Moreover, the composite z-score in assay [7] was -0.603; in [9], -0.549; in [10] it was -0.0645; in assay [11] it was -0.697; in assay [15], -0.151; in [17], -0.122. Further, the composite z-score is 0.301 in assay [18], -1.45 in assay [19] and -0.147 in assay [20]. The z-score was 0.929 (inactive) in assay [8]; 0.848 (inactive) in assay [12]; 0.174 (inactive) in assay [13]; 0.746 (inactive) in assay [14]; 0.358 (inactive) in assay [16].

`CC(CO)N1C(=O)[C@@H]2C3C(=O)OCCC=C[C@H]3OC23C=CCN(Cc2ccccc2)C(=O)[C@@H]13` (stereo not given in full): the composite z-score was 0.144 and 0.708 in assay [1]; 1.03 and -0.0188 in assay [2]; -0.162 and -0.111 in assay [3]; -0.691 and 0.0659 in [4]; -1.24 and -0.565 in [5]; -0.852 and 1.22 in assay [6]. The composite z-score in assay [7] is 1.08 and 0.738; in assay [9] it was -0.41 and -0.455; in [10], -0.236 and -0.34; in assay [11], -0.477 and -0.385; in [15] it was 1.16 and 0.0845; in [17] it was -0.0216 and -0.0449. For the same compound, the composite z-score is -1.05 and -0.529 in [18]; -0.36 and -0.377 in [19]; -0.196 and -0.221 in assay [20]. For the same compound, the z-score in assay [8] was 0.587 (inactive) and 0.0791 (inactive); in assay [12], 0.814 (inactive) and -0.448 (inactive); in assay [13], -0.326 (inactive) and -1.08 (inactive); in assay [14], 1.53 (inactive) and -0.42 (inactive); in [16], 1.3 (inactive) and 1.67 (inactive).

For the compound `CC(CO)N1C(=O)[C@@H]2C3C(=O)OCCC=C[C@H]3OC23C=CCN(C(C)(C)C)C(=O)[C@@H]13` (stereo not given in full), the composite z-score was 0.589 and 0.169 in assay [1]; -0.848 and -0.0168 in assay [2]; -0.158 and -0.0296 in assay [3]; -0.884 and 0.546 in assay [4]; -1.01 and 0.13 in [5]; -0.551 and 0.91 in assay [6]. In addition, the composite z-score in assay [7] was 0.369 and 1.41; in assay [9], -0.547 and -0.0366; in assay [10], -0.134 and 0.0749; in assay [11], -0.577 and 0.254; in assay [15], -0.326 and 2.17; in [17] it was -0.176 and 0.0028. For the same compound, the composite z-score in assay [18] was -0.808 and 0.16; in assay [19] it was -0.431 and 0.289; in [20], -0.295 and -0.117. In addition, the z-score was 0.714 (inactive) and 0.355 (inactive) in [8]; 0.581 (inactive) and -1.45 (inactive) in assay [12]; 0.605 (inactive) and -0.779 (inactive) in assay [13]; 0.819 (inactive) and -0.544 (inactive) in assay [14]; -0.586 (inactive) and -0.513 (inactive) in [16].
